PubChem BioAssay AID1159580 (chemical genetic matrix, 2015)
Values joined by “and” are separate entries in the source; they are usually repeats but may differ in a detail not shown here. Identical values can stand only once. About 2,000 (36%) of roughly 5,500 compounds were called active. Another 18% or so got no clear call; they are omitted. No stated cut-off is given here; in the data, active means normalized growth mostly below about 0.91 (no sharp cut-off); inconclusive means no clear call, values can overlap the other calls; inactive means mostly above about 0.92. The list shows a part of the results.

Test: chemical genetic growth profiling, strain panel (AID 1159580);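 further: tested at 20 µM; growth read once vehicle control cultures reached saturation at 30 °C; 1 = growth at the plate median or of vehicle wells; lower values mean less growth of the strain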
Conditions: S. cerevisiae deletion strains, growth OD

Measured: normalized growth

Cn1cnc2c1c(=O)[nH]c(=O)n2C
inactive: locus YAL013W, strain DEP1, active compounds read low 1.01 | locus YAL021C, strain ccr4, active compounds read low 0.952 | locus YAL026C, strain drs2, active compounds read low 0.989 | locus YAL030W, strain snc1, active compounds read low 0.985 | locus YAL040C, strain CLN3, active compounds read low 0.992 | locus YBL061C, strain skt5, active compounds read low 0.985 | locus YBR009C, strain hhf1, active compounds read low 0.997 | locus YBR021W, strain FUR4, active compounds read low 0.991 | locus YBR023C, strain chs3, active compounds read low 1 | locus YBR171W, strain sec66, active compounds read low 0.99 | locus YBR229C, strain ROT2, active compounds read low 1.01 | locus YBR231C, strain swc5, active compounds read low 0.985 | locus YBR279W, strain paf1, active compounds read low 0.997 | locus YCL011C, strain gbp2, active compounds read low 0.978 | locus YCL016C, strain dcc1, active compounds read low 0.993 | locus YCL029C, strain bik1, active compounds read low 1.03 | locus YCL061C, strain MRC1 (second series), active compounds read low 1.01 | locus YCL061C, strain MRC1, active compounds read low 0.984 | locus YCL069W, strain vba3, active compounds read low 0.983 | locus YCR088W, strain abp1, active compounds read low 0.991 | locus YDL005C, strain med2, active compounds read low 0.989 | locus YDL035C, strain GPR1, active compounds read low 1.01 | locus YDL040C, strain nat1, active compounds read low 0.992 | locus YDL074C, strain BRE1, active compounds read low 1.02 | locus YDL101C, strain DUN1, active compounds read low 1.02 | locus YDL134C, strain PPH21, active compounds read low 1.01 | locus YDL185W, strain tfp1, active compounds read low 1.01 | locus YDL192W, strain arf1, active compounds read low 1.01 | locus YDR001C, strain nth1, active compounds read low 0.984 | locus YDR069C, strain doa4, active compounds read low 0.959 | locus YDR101C, strain arx1, active compounds read low 1.01 | locus YDR137W, strain rgp1, active compounds read low 1.03 | locus YDR150W, strain NUM1, active compounds read low 1.01 | locus YDR159W, strain sac3, active compounds read low 0.973 | locus YDR162C, strain NBP2, active compounds read low 1.01 | locus YDR195W, strain ref2 0.944 | locus YDR297W, strain sur2, active compounds read low 0.991 | locus YDR318W, strain mcm21, active compounds read low 1.03 | locus YDR334W, strain swr1, active compounds read low 0.98 | locus YDR335W, strain msn5, active compounds read low 0.976 | locus YDR363W, strain ESC2, active compounds read low 0.998 | locus YDR388W, active compounds read low 1.01 | locus YDR392W, strain spt3, active compounds read low 0.993 | locus YDR502C, strain sam2, active compounds read low 1 | locus YEL003W, strain gim4, active compounds read low 0.988 | locus YEL037C, strain rad23, active compounds read low 0.993 | locus YEL061C, strain CIN8 (second series), active compounds read low 0.974 | locus YEL061C, strain CIN8, active compounds read low 1.01 | locus YER002W, strain NOP16, active compounds read low 1.04 | locus YER015W, strain faa2, active compounds read low 0.981 | locus YER016W, strain bim1, active compounds read low 0.991 | locus YER110C, active compounds read low 1.01 | locus YER111C, strain swi4, active compounds read low 0.985 | locus YER155C, strain BEM2 (second series), active compounds read low 1 | locus YER155C, strain BEM2, active compounds read low 1.01 | locus YER167W, strain BCK2, active compounds read low 1.01 | locus YFR010W, strain ubp6, active compounds read low 0.971 | locus YGL078C, strain dbp3, active compounds read low 1.01 | locus YGL086W, strain mad1, active compounds read low 1 | locus YGL167C, strain pmr1, active compounds read low 0.976 | locus YGL173C, strain kem1, active compounds read low 0.988 | locus YGL227W, strain vid30, active compounds read low 0.994 | locus YGL240W, strain doc1, active compounds read low 0.966 | locus YGL248W, strain PDE1, active compounds read low 1.01 | locus YGL253W, strain hxk2, active compounds read low 0.99 | locus YGR078C, strain PAC10, active compounds read low 1.01 | locus YGR135W, strain pre9, active compounds read low 1.02 | locus YGR229C, strain SMI1, active compounds read low 1.02 and 1.05 | locus YGR252W, strain gcn5, active compounds read low 1.01 | locus YHR013C, strain ard1, active compounds read low 0.961 | locus YHR027C, strain rpn1, active compounds read low 0.972 | locus YHR030C, strain SLT2, active compounds read low 1.01 and 0.97 | locus YHR079C, strain IRE1 (second series), active compounds read low 1.02 | locus YHR079C, strain IRE1, active compounds read low 0.996 | locus YHR094C, strain hxt1, active compounds read low 1.01 | locus YHR129C, strain ARP1, active compounds read low 1.01 | locus YHR142W, strain chs7, active compounds read low 0.999 | locus YHR200W, strain rpn10, active compounds read low 1 | locus YIL066C, strain RNR3, active compounds read low 1.02 | locus YIL073C, strain SPO22, active compounds read low 1.05 | locus YIL125W, strain kgd1, active compounds read low 1.01 | locus YIR030C, strain dcg1, active compounds read low 1.01 | locus YJL092W, strain hpr5, active compounds read low 0.989 | locus YJL095W, strain BCK1 (second series), active compounds read low 0.996 | locus YJL095W, strain BCK1, active compounds read low 1.03 and 0.985 | locus YJL115W, strain asf1, active compounds read low 0.976 | locus YJL129C, strain trk1, active compounds read low 0.963 | locus YJL134W, strain LCB3, active compounds read low 1.01 | locus YJL154C, strain vps35, active compounds read low 0.995 | locus YJL164C, strain tpk1, active compounds read low 0.978 | locus YJL166W, strain qcr8, active compounds read low 0.992 | locus YJL168C, strain set2, active compounds read low 1.01 | locus YJL187C, strain SWE1 (second series), active compounds read low 1.03 | locus YJL187C, strain SWE1, active compounds read low 0.983 | locus YJR043C, strain POL32, active compounds read low 1.01 | locus YJR066W, strain TOR1, active compounds read low 0.963
